# Tb PYK inh: inhibitors of Trypanosoma brucei pyruvate kinase; AID 624173; Q57TT1; TbPYK enzyme, Kinase-Glo Plus ATP luminescence, 45 min; Potency, µM (highest dose often 76.8 µM), without a hit: at the highest dose activity, negative = inhibition, hits mostly inhibitors; 0.12% of 410,000 active; note: potency is the fitted concentration of half-maximal effect; % is set by controls: 0 for no effect and ±100 for the full control effect; nearly all actives have a fitted effect of over 50% in size
#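 Activity of T. brucei pyruvate kinase was followed by Kinase-Glo Plus luminescence after the enzyme reacted 45 min at room temperature with 130 uM ADP (final) and substrate. Test compounds were added before ADP at multiple concentrations.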
# Giardia FBPA inh: blocks Giardia fructose-bisphosphate aldolase activity; A8B2U2; purified Giardia FBPA; Potency, µM (series often up to 59.6 µM), for the others: top-dose activity, negative = inhibition, usual class: inhibitors; 0.71% of 290,000 active; AID 2451; note: potency is the fitted concentration of half-maximal effect; % is set by controls: 0 for no effect and ±100 for the full control effect; nearly all actives have a fitted effect of over 55% in size
#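 40 nM FBPA preincubated 10 min at RT with compound (up to 57.5 uM final), then substrate plus GAPDH/TPI/NAD/arsenate coupling and diaphorase/resazurin added. Fluorescence read after 20 min at RT, 525/598 nm.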
# Sm TGR block: blocks Schistosoma mansoni thioredoxin glutathione reductase; Q962Y6; purified TGR, DTNB reduction, TNB absorbance 405 nm; Potency, µM (highest dose often 114 µM), for inactives: top-dose activity change, negative = inhibition, hits mostly inhibitors; 3% of 360,000 active; note: potency is the fitted concentration of half-maximal effect; % is set by controls: 0 for no effect and ±100 for the full control effect; nearly all actives have a fitted effect of over 60% in size
#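 Kinetic colorimetric format: TGR-catalysed, NADPH-driven DTNB reduction monitored via TNB absorbance. Enzyme dispensed at 20 nM; compound exposure 15 min at room temperature before reaction start.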
# Shiga toxin inh: Shiga toxin inhibition. Vero cells, Shiga toxin protein synthesis inhibition reporter. inhibition, % at 38.7 µM. 9.2% of 290,000 active. AID 2315; in the data active = inhibition mostly above about 28%, no sharp cut-off; inactive = mostly below about 43%; note: 0% is about no effect
# CHX counter: affects cycloheximide protein synthesis inhibition readout, counter-screen | cell reporter, cycloheximide protein synthesis inhibition counterscreen | max response, % | 12% of 300,000 active; in the data active = max response mostly above about 13%, no sharp cut-off; inactive = mostly below about 14%; note: read at 38.3 µM for the half of the compounds with a filed dose; 0% is about no effect
# LmPK inhibitor: LmPK (Leishmania mexicana) enzyme inhibition. Q27686. purified LmPK, Kinase-Glo ATP luminescence, 1 h. Potency, µM (doses to about 57.5 µM), for inactives: top-dose activity change, negative = inhibition, usual class: inhibitors. 0.37% of 290,000 active. AID 1721; note: potency is the fitted concentration of half-maximal effect; % is set by controls: 0 for no effect and ±100 for the full control effect
# Target sequence (Q27686 whole entry, looked up): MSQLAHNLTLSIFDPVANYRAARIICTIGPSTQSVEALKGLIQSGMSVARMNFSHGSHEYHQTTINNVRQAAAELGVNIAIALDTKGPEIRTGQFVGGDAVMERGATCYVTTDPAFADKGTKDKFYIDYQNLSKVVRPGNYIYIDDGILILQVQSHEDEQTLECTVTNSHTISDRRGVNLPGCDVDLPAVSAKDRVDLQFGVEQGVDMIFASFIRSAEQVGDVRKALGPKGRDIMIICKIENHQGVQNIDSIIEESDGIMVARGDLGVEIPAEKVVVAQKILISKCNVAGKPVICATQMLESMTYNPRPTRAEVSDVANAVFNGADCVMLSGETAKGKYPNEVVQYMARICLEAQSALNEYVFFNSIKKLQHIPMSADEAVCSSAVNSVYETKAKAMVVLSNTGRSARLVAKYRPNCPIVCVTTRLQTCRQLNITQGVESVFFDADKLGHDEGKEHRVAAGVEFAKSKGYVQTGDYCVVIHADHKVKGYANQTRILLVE
#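 Pyruvate kinase activity monitored as ATP production (luciferase luminescence). Conditions: 0.1 nM enzyme, 0.5 mM PEP, 0.1 mM ADP, 1 h, RT; normalized against uninhibited and no-enzyme wells.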
# Starred values were filed as active, the others as inactive; i = inactive; ? = inconclusive; nt = no result shown; + = active, no number; [ ] = dose if it differs, or a comment. This excerpt belongs to a sample that is enriched for hits. Unless noted, calls come from the whole dose curve; as a rule, active = well fitted curve in the direction sought with a large enough effect; inconclusive = small, poorly fitted or top-dose-only effect, or another doubt; inactive = no such curve, though single readings can be large; an effect the other way counts as inactive or inconclusive.
SMILES,Tb PYK inh,Giardia FBPA inh,Sm TGR block,Shiga toxin inh,CHX counter,LmPK inhibitor
COc1ccc(Nc2nc3ccccc3c(=O)[nH]2)cc1,?,-12%,-5%,-1,7,-3%
O=C(Nc1ccc2c(c1)OCO2)c1cc2ncc(Br)cn2n1,-30%,-14%,2%,7,18,-3%
CCOc1ccc(N/C=C/C(=O)c2ccc(C)cc2)c([N+](=O)[O-])c1,-7%,8%,3%,64*,42*,0%
CC(C)N(Cc1nccn1C)C(=O)c1cc(COc2cccc(C(F)(F)F)c2)on1,-9%,4%,2%,-4,-6,7%
c1cc(-c2cnn3cc(-c4ccc(OCCN5CCCCC5)cc4)cnc23)ccn1,3%,10%,nt,27*,40*,nt
Cc1ccc(NC(=O)CCNC(=O)c2ccccc2Cl)nc1,-1%,nt,-23%,14,5,-8%
COc1ccc(C2=NOC(CNC(N)=S)C2)cc1 (stereo not drawn),0%,0%,3%,57*,36*,-3%
O=C(Nc1nnc(C2CC2)s1)c1cc2ccccc2o1,-5%,nt,3%,nt,nt,nt
C=CCn1c(O)c(N=Nc2ccccc2C)c2ccccc21,-20%,-27%,18µM*,-11,0,8%
COc1ccc(C2(c3ccc(OC)cc3)NC(=O)N(CC(=O)Nc3ccc(OC)c(OC)c3)C2=O)cc1,5%,11%,7%,-7,-5,0%
COC(=O)c1sccc1NC(=O)Nc1cc(C)cc(C)c1,2%,nt,0%,80*,47*,-14%
COc1ccccc1N(CC(=O)Nc1ccc2c(c1)OCO2)S(=O)(=O)c1ccc(C)cc1,8%,nt,-5%,nt,nt,nt
CNC(=S)N(CCc1c(C)[nH]c2ccc(F)cc12)Cc1cccnc1,-4%,13%,-13%,-3,-4,3%
COc1ccc(Cc2nc3ccc(C(=O)N(C)Cc4cc(C)[nH]n4)cc3o2)cc1OC,-5%,5%,3%,2,15,4%
COC(=O)c1ccc(-c2nc(O)c(C)s2)cc1,-16%,-8%,nt,28,0,-3%
CCOC(=O)Cc1csc(NC(=O)Nc2cccc(OC)c2)n1,-2%,-4%,7%,30,17*,0%
O=C(Nc1cccc(C(F)(F)F)c1)Nc1ccc2nc([C@@H]3O[C@H](CO)[C@@H](O)[C@H](O)[C@H]3O)[nH]c2c1,-2%,nt,nt,nt,nt,nt
CCc1noc(C)c1C(=O)Nc1ncc(C)s1,1%,-2%,-5%,41*,19*,-2%
Cc1cc(-c2ccccc2)n2nc(-c3cccc(Br)c3)cc2n1,2%,nt,2%,nt,nt,nt
CN(C)C(=O)c1cc(C(=O)c2ccc(C(F)(F)F)cc2)c[nH]1,3%,-3%,-6%,21,16*,5%
COc1ccc(OC)c(NC(=O)CN(C)S(=O)(=O)c2ccc(C(=O)N3CCOCC3)s2)c1,1%,nt,-5%,nt,nt,nt
COc1cccc(C(=O)CSc2nccn2C)c1,-13%,?,-14%,97*,31*,-8%
COc1ccc(/C=C2\SC(=O)N(CCNC(=O)CN3C(=O)NC4(CCCC4)C3=O)C2=O)cc1,1%,nt,1%,nt,nt,nt
COC(CSc1nc(N)c2c3c(sc2n1)CN(C)CC3)OC,-10%,?,-16%,42,31*,-2%
O=C(O)c1cccc2[nH]c(C(F)(F)F)nc12,-12%,-25%,8%,-5,-3,-4%
SMILES,Tb PYK inh,Giardia FBPA inh,Sm TGR block,Shiga toxin inh,CHX counter,LmPK inhibitor
N#CC(C#N)=C1NC2(CCCCC2)Cc2ccccc21,3%,16%,1%,1,-2,2%
CCOC(=O)/C(C#N)=C/c1c(N2CCN(c3ccccc3)CC2)nc2ccccn2c1=O,1%,-12%,2%,18,41*,2%
COCCCNC(=O)c1ccc2nc(Cc3ccc(OC)cc3)oc2c1,2%,7%,1%,111,32*,5%
CCOc1ccc(OCC)c(NC(=O)CCS(=O)(=O)c2ccc(Br)s2)c1,0%,5%,-18%,33,15*,8%
CC(=O)c1cc(C#N)c(SCc2ccccc2)nc1C,2%,2%,10%,31,32*,-3%
CCN(CC)c1ccc(C(=O)Nn2cnc3ccccc3c2=O)cc1,-4%,2%,1%,76*,35*,-2%
COc1ccc(NC(=O)CC(c2ccco2)C(C)C)cc1 (stereo not drawn),-20%,-6%,14%,6,21*,4%
Cn1cnc2c(=O)sc3ccccc3c21,-9%,nt,nt,nt,nt,nt
O=C(CSc1ncn[nH]1)c1ccccc1,?,?,-16%,52*,17,8%
COc1ccc(Cc2nc3ccc(C(=O)NCCc4ccc(OC)c(OC)c4)cc3o2)cc1,-3%,nt,1%,nt,nt,nt
COC(=O)CCCC1=CC2=C(c3ccccc3)C(=O)C(C)(OC(=O)C3CCCC3)C(=O)C2=CN1CCc1ccccn1 (stereo not drawn),-5%,?,28µM*,-8,-2,2%[11.5 µM]
O=c1cc(-c2ccc(F)cc2)oc2ccccc12,-3%,nt,nt,nt,nt,nt
C/C(=N\NC(=O)c1cc(-c2ccco2)nc2ccccc12)c1cccnc1,-1%,-4%,10µM*,16,4,9%
CC/C(=N\NC(=O)CCC(=O)NCc1ccccc1)c1ccc(O)cc1,5%,3%,-2%,-20,-1,-1%
O=C(c1ccco1)N1CCN(C(=O)c2ccco2)CC1,4%,nt,nt,nt,nt,nt
CCc1ccc(NC(=O)c2ccccc2SC)cc1,2%,-20%,30%,47,31*,?
CCCCn1c(-c2csc3ccccc23)n[nH]c1=S,16µM*,10%,-2%,-10,-2,14µM*
Cc1ccc(CSCC(=O)N2CCCC2)cc1,-4%,-1%,-5%,87,24*,-3%
COC(=O)c1ccc(/C=N/n2c(C)nc3ccccc3c2=O)cc1,-3%,-1%,-1%,41*,21*,4%
Oc1ccc(/C=N/N2CCN(C3c4ccccc4-c4ccccc43)CC2)cc1O,-13%,-16%,10µM*,17,5,2%
CC1=Nc2ccccc2/C1=C\c1nc(-c2ccc(C(F)(F)F)cc2)oc1O,3%,0%,0%,-5,-3,-1%
Cc1cc(N)n(-c2ccc([N+](=O)[O-])cc2)n1,3%,3%,7%,-12,1,4%
O=C(CCl)N1CCN2C(=O)c3ccccc3C12c1ccc(Cl)cc1 (stereo not drawn),-2%,-5%,2.5µM*,-5,-2,1%
CC(C)c1ccc(O)c(NC(=S)NC(=O)c2ccc3c(c2)OCO3)c1,-17%,nt,16%,99*,53*,1%
O=C(O)C(=O)/C(=C\c1cccc2ccccc12)c1ccc2ccccc2n1,3%,6%,-18%,-11,1,11%
CC(=O)N1CCc2cc(N=NC3=C(O)CCCC3=O)ccc21,-7%,-8%,?,92*,31*,-10%
Cc1cccc(C)c1OCc1cc(C(=O)NC2CCC(O)CC2)no1 (stereo not drawn),5%,nt,-9%,46,12,-9%

# Bioassay records (PubChem)
